Measured values published in PubChem BioAssay AID652100 (National Center for Advancing Translational Sciences (NCATS), 2013).
Calls of active or inactive are those of the source.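 How the source made its calls: active means compounds that bring Gaucher patient macrophage uptake of dying cells up to about normal macrophage levels; inactive means the rest.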

Assay: Extended Characterization of Activators of N370S glucocerebrosidase as a Potential Chaperone Treatment of Gaucher Disease: Efferocytosis Index
Conditions: Gaucher patient macrophages, apoptotic Jurkat efferocytosis imaging
Text: Glucocerebrosidase (GCase) catalyzes the hydrolysis of beta-glucocerebroside (GC) to glucose and ceramide in lysosomes. Mutations in the glucocerebrosidase gene result in Gaucher disease, an autosomal recessive lysosomal storage disorder. Many of the mutations encountered in patients with Gaucher disease are missense alterations that may cause misfolding, decreased stability and/or mistrafficking of this lysosomal protein. […] These inhibitors include iminosugar analogs and other inhibitors that were discovered as part of previous work. However, the enhancement of enzyme activity by the chaperone action of an enzyme inhibitor must be balanced against the direct inhibition of the enzyme. […] In this extended characterization of our probe, we have further characterized the activity of probes in relevant models of Gaucher disease. This assay examine efferocytosis in patient-derived macrophages following compound incubation. NIH Chemical Genomics Center [NCGC] NIH Molecular Libraries Probe Production Centers Network [MLPCN] MLPCN Grant: MH086442 Assay Submitter (PI): Ellen Sidransky, NHGRI
Jurkat T-cells were stained with green cell tracker (Molecular Probes), and apoptosis was induced using UVB radiation for 2 min (BioRad). […] The number of T-cells taken up by macrophages was counted and normalized to the number of cells per field.
With `C#Cc1ccc(NC(=O)c2cnn3c(C)cc(C)nc23)cc1` the outcome was “active; similar to control”.
